Compound activity (PubChem)
PGC1a acetyl inh – PGC1a acetylation modulation, inhibitor mode. U2OS PGC1a acetylation, AlphaScreen anti-acetyl-lysine; with virally co-expressed GCN5 acetyltransferase. inhibition, % at 15.6 µM. 350,000 compounds, 0.17% hits. AID 651687;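 active = every replicate shows inhibition of at least 40%; inconclusive = mean inhibition at least 40% but some replicate below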
EWS-Fli inh – inhibitors of EWS/Fli oncoprotein transcriptional activity; 350,000 compounds, 0.67% hits; AID 651661; A673 NR0B1-luciferase reporter, viability-normalised; inhibition, % at 12.6 µM;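 active = mean inhibition of at least 50% after viability correction, with every replicate also passing that limit; inconclusive = mean reaches 50% but only one of two replicates passes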;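 also: firefly luciferase signal divided by Alamar Blue viability fluorescence both relative to DMSO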
LGR2 antag – blocks bursicon-induced cAMP signaling via Drosophila LGR2 | HEK293 LGR2, CRE-luciferase, bursicon-stimulated, 4 h | inhibition, % at 9.99 µM | 380,000 compounds, 0.35% hits;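 active = drop in luminescence signal, shown as inhibition above about 50% in the replicate tests, limit read from the data, passing the limit was not always enough; inconclusive = probably only some replicates passing the limit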;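 also: agonist challenge used bursicon conditioned medium at about half maximal strength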
MITF TRPM1 inh – inhibitors of MITF-driven TRPM1 promoter in melanoma cells; SK-MEL-5 TRPM1 promoter luciferase, 24 h; 330,000 compounds, 0.83% hits; AID 488899; inhibition, % at 12.5 µM;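 active = mean inhibition across replicates of 60% or more, whatever share of single replicates reaches that level; inconclusive = some that reach 60%, reason not given; inactive = mean inhibition across replicates below 60%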
EBV LMP1 NFkB – inhibitors of Epstein-Barr LMP1-induced NF-kappaB reporter. LMP1-induced NF-kappaB luciferase reporter cells, luminescence. 350,000 compounds, 0.69% hits. AID 504558. inhibition, % at 12.5 µM; in the data active = inhibition above about 41%; inconclusive = no clear call, values can overlap the other calls
PAX8 inh HTS – PAX8 transcriptional activity inhibition. RMG-I TPO-luciferase reporter, SteadyGlo, 24 h. inhibition, % at 12.6 µM. 360,000 compounds, 1.2% hits. AID 652154;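 active = mean replicate inhibition at least 60% with every replicate also reaching 60%; inconclusive = only one of the two criteria is met; inactive = mean below 60% and not all replicates reaching 60%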;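 also: luciferase light reporting Pax8 driven TPO promoter activity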
Of the large screens only hits and unclear results are named; the others gave an inactive call. Compounds with a hit are over-represented: about 2.2% of the library has one in this group of screens.

O=C(NCc1ccccn1)[C@H]1[C@H](CO)[C@H]2Cn3c(cccc3=O)[C@H]2N1CCc1ccccc1	none (no result: PGC1a acetyl inh, MITF TRPM1 inh, EBV LMP1 NFkB, PAX8 inh HTS)
Cn1nnnc1Sc1ncnc2scc(-c3cccc(Br)c3)c12	EWS-Fli inh inconclusive, MITF TRPM1 inh 84, EBV LMP1 NFkB 78, PAX8 inh HTS 91
Brc1ccccc1C1Cc2nnccc2CN1 (centres undefined)	none (no result: PGC1a acetyl inh, MITF TRPM1 inh, EBV LMP1 NFkB)
COc1ccc(-c2cc(=O)c3cc(OC)ccc3o2)cc1	EWS-Fli inh 52.2 (no result: PAX8 inh HTS)
C[C@H](CO)N1C[C@H](C)[C@H](CN(C)Cc2ccc(-c3ccccc3)cc2)Oc2cc(C#C[C@@H](C)O)ccc2S1(=O)=O	none (no result: MITF TRPM1 inh, EBV LMP1 NFkB)
CNC[C@H]1Oc2ccc(NC(=O)NC(C)C)cc2CC(=O)N([C@@H](C)CO)C[C@@H]1C	PAX8 inh HTS 91 (no result: MITF TRPM1 inh, EBV LMP1 NFkB)
Cc1ccc(S(=O)(=O)N(C)C[C@H]2Oc3c(NC(=O)NC4CCCCC4)cccc3C(=O)N([C@@H](C)CO)C[C@@H]2C)cc1	none (no result: MITF TRPM1 inh, EBV LMP1 NFkB)
CCCCNc1c(-c2ccc(SC3CCCCC3)c(OC)c2)nc2ccc(C)cn12	none (no result: PGC1a acetyl inh)
COc1ccc(C(C(=O)NC2CCCCC2)N(C(=O)CCl)c2ccc(OC)cc2)cc1 (centres undefined)	MITF TRPM1 inh 82, EBV LMP1 NFkB inconclusive (no result: EWS-Fli inh, LGR2 antag, PAX8 inh HTS)
COc1ccc(-n2nc3c(N4CCC(C(=O)NCC(C)c5ccccc5)CC4)nnc(C)c3c2C)cc1 (centres undefined)	MITF TRPM1 inh 68 (no result: EWS-Fli inh)
COCCN(C(=O)COC(=O)/C=C/c1nc2ccccc2s1)c1c(N)n(Cc2ccccc2)c(=O)[nH]c1=O	PAX8 inh HTS 76
C[C@@H]1CN([C@@H](C)CO)C(=O)c2cccc(NC(=O)Nc3ccc(C(F)(F)F)cc3)c2O[C@@H]1CN(C)C(=O)Nc1ccc(F)cc1	none (no result: LGR2 antag, MITF TRPM1 inh, EBV LMP1 NFkB, PAX8 inh HTS)
C[C@H](CO)N1C[C@H](C)[C@H](CN(C)Cc2ccc(F)cc2)Oc2ncc(C#Cc3cccnc3)cc2C1=O	none (no result: MITF TRPM1 inh, EBV LMP1 NFkB)
C[C@H](CO)N1C[C@H](C)[C@H](CN(C)S(=O)(=O)c2ccc(Cl)cc2)Oc2ccc(NC(=O)Nc3ccc4c(c3)OCO4)cc2CC1=O	EWS-Fli inh 61 (no result: MITF TRPM1 inh, EBV LMP1 NFkB, PAX8 inh HTS)
CC(=O)NCCNC(=O)c1ccc(CSc2nc3ccccc3s2)cc1	LGR2 antag 66.9 (no result: PGC1a acetyl inh, EWS-Fli inh)
CCc1ccc(-c2nc(CSCC(=O)N3CCN(c4ncccn4)CC3)c(C)o2)cc1	EWS-Fli inh 82
CCn1c(SCC(=O)OCc2ccccc2)nnc1-c1ccco1	none (no result: PAX8 inh HTS)
CCCCCc1cc(=O)oc2c(C(CCN3CCCCC3)c3cc(OC)c(OC)c(OC)c3)c(OC)cc(OC)c12 (centres undefined)	EWS-Fli inh inconclusive, MITF TRPM1 inh 89, PAX8 inh HTS 79 (no result: LGR2 antag)
CCn1cc(C(=O)NC(C)C23CC4CC(CC(C4)C2)C3)cn1 (centres undefined)	none
CC(C)(C)c1ccc(-c2cnco2)cc1	none
COc1ccccc1-c1ccc2c(c1)[C@H]1[C@H](CCN1S(=O)(=O)c1ccccc1OC)[C@@H](CO)N2	PAX8 inh HTS 65 (no result: MITF TRPM1 inh, EBV LMP1 NFkB)
N#C[C@H]1[C@H](c2ccc(C3=CCCC3)cc2)[C@@H](CO)N1C(=O)NC1CCCC1	none (no result: MITF TRPM1 inh, EBV LMP1 NFkB)
NC(=O)C1=CC2C3C=CC2(O)C(=O)OC3O1 (centres undefined)	MITF TRPM1 inh 71
C[C@H]1CN([C@@H](C)CO)C(=O)c2cc(NC(=O)CCC(F)(F)F)ccc2O[C@H]1CN(C)S(=O)(=O)c1cn(C)cn1	none (no result: MITF TRPM1 inh, EBV LMP1 NFkB, PAX8 inh HTS)
COc1ccccc1S(=O)(=O)N1CC[C@@H]2[C@H](CO)Nc3ccc(-c4ccc(F)cc4)cc3[C@@H]21	PAX8 inh HTS 67 (no result: MITF TRPM1 inh, EBV LMP1 NFkB)
C=CCCC(=O)Nc1nc(C)c(-c2csc(Nc3cc(OC)ccc3OC)n2)s1	EWS-Fli inh 58.2
O=C(OCCN1C(=O)c2cccc3c(N4CCOCC4)ccc(c23)C1=O)c1ccccc1Cl	LGR2 antag 76 (no result: PGC1a acetyl inh, EWS-Fli inh)
C[C@@H]1CCCCO[C@@H](CN(C)C(=O)Cc2ccccc2)[C@@H](C)CN([C@@H](C)CO)C(=O)c2cc(NS(=O)(=O)c3ccccc3)ccc2O1	none (no result: MITF TRPM1 inh, EBV LMP1 NFkB)
